# In PubChem BioAssay (EPA / NIEHS):
# Inconclusive results are not listed. Calls of active or inactive are those of the source. How the source made its calls, unless noted: active means hit-call score of the fitted dose curve at least 0.9, where 1 is the maximum; inactive means score below 0.9.
# What was measured:
# [1] = biological target: Aryl hydrocarbon receptor (Homo sapiens) (UniProt P35869); assay: ATG_Ahr_CIS: Attagene CIS-FACTORIAL HepG2 Assay for human Aryl Hydrocarbon Receptor (Ahr) (AID 2282930); conditions: HepG2 AhR cis-factorial reporter transcription; actives raise or lower the signal
# Method in brief: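 Values derive from bidirectional fitting against DMSO negative control. Underlying signal: cis-element reporter mRNA in transiently transfected HepG2, harvested 24 h post-dose and measured by RT-PCR plus capillary electrophoresis.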
# [2] = biological target: Transcription factor E2F1 (Homo sapiens) (UniProt Q01094); assay: ATG_E2F_CIS: Attagene CIS-FACTORIAL HepG2 Assay for human E2F Transcription Factor 1 (AID 2282935); conditions: HepG2 Attagene cis-reporter, E2F reporter RNA transcripts; actives raise or lower the signal
# Method in brief: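 First, HepG2 cells were transfected with reporter transcription units. Next, they were dosed for 24 h. Then RNA was isolated, converted to cDNA, PCR-amplified, FAM-labeled, HpaI-digested and analyzed by capillary electrophoresis.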
# [3] = ATG_GLI_CIS: Attagene CIS-FACTORIAL HepG2 Assay for human Zinc Finger Protein GLI1 (AID 2282945); conditions: HepG2, Attagene cis-factorial reporter mRNA, GLI element; actives raise or lower the signal
# Method in brief: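 HepG2 cells transiently transfected with cis-promoter multiplexed reporter units report endogenous transcription factor activity. After 24 h chemical exposure, reporter mRNA was quantified by RT-PCR, 6-FAM labelling, HpaI digestion and capillary electrophoresis, with bidirectional fitting against DMSO.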
# [4] = ATG_PXRE_CIS: Attagene CIS-FACTORIAL HepG2 Assay for human Pregnane X Receptor Element (PXRE) (AID 2282957); conditions: HepG2 Attagene CIS-FACTORIAL PXRE reporter, mRNA; actives raise or lower the signal
# Method in brief: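 Using HepG2 transfected with multiple reporter transcription units, endogenous factor-driven transcription was scored as reporter mRNA after 24 h exposure.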
# [5] = ATG_PPRE_CIS: Attagene CIS-FACTORIAL HepG2 Assay for human Peroxisome Proliferator-activated Response Element (PPRE) (AID 2282958); conditions: HepG2 PPRE cis-element reporter, Attagene transcription factor profiling; actives raise or lower the signal
# Method in brief: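 HepG2 cells transiently transfected with multiplexed cis-element reporter units measure endogenous transcription factor activity. After 24 h compound exposure, reporter mRNA is quantified by RT-PCR, 6-FAM labeling, HpaI digestion and capillary electrophoresis; bidirectional fits are made against DMSO baseline.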
# [6] = ATG_SREBP_CIS: Attagene CIS-FACTORIAL HepG2 Assay for human Sterol Regulatory Element Binding (SREBP) (AID 2282962); conditions: HepG2 Attagene cis-factorial SREBP reporter, mRNA; actives raise or lower the signal
# Method in brief: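 Endogenous factor activity is measured in HepG2 through multiplexed reporter units under cis-element control. Following a 24 h incubation, reporter transcripts are reverse-transcribed, PCR-amplified and sized by capillary electrophoresis; activity is fitted in both directions relative to DMSO.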
# [7] = ATG_Oct_MLP_CIS: Attagene CIS-FACTORIAL HepG2 Assay for human Octamer-Binding Transcription Factor (Oct) (AID 2282993); conditions: HepG2 Attagene cis-factorial Oct reporter, mRNA; actives raise or lower the signal
# Method in brief: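 Read-out: reporter mRNA via RT-PCR plus capillary electrophoresis of 6-FAM-labelled fragments. Transiently transfected HepG2, 24 h exposure, endogenous TF activity on cis elements. Gain or loss of signal fitted relative to DMSO.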
# [8] = biological target: Peroxisome proliferator-activated receptor gamma (Homo sapiens) (UniProt P37231); assay: ATG_PPARg_TRANS: Attagene TRANS-FACTORIAL HepG2 Assay for human Peroxisome Proliferator-activated Receptor-gamma (PPARg) (AID 2283007; active means hit-call score of the fitted dose curve at least 0.9, where 1 is the maximum)
# Method in brief: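 HepG2 cells transiently transfected with multiplexed GAL4-UAS reporter units and exogenous chimeric NR-Gal4 proteins; reporter mRNA quantified after 24 h compound exposure by RT-PCR, fluorescent labelling, HpaI digestion and capillary electrophoresis; gain-of-signal fitted versus DMSO baseline.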
# [9] = biological target: Retinoic acid receptor RXR-alpha (Homo sapiens) (UniProt P19793); assay: ATG_RXRa_TRANS: Attagene TRANS-FACTORIAL HepG2 Assay for human Retinoid X Receptor alpha (RXRa) (AID 2283012; active means hit-call score of the fitted dose curve at least 0.9, where 1 is the maximum)
# Method in brief: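 Measures exogenous chimeric NR-GAL4 activity in transfected HepG2 liver cells after 24 h of dosing. Induced reporter mRNA was detected by RT-PCR with capillary electrophoresis, and gain of signal was analysed against DMSO.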
# [10] = biological target: human Thyroid Receptor alpha (THRa1), THRA (gene 7067) (UniProt P10827); assay: ATG_THRa1_TRANS: Attagene TRANS-FACTORIAL HepG2 Assay for human Thyroid Receptor alpha (THRa1) (AID 2283014; active means hit-call score of the fitted dose curve at least 0.9, where 1 is the maximum)
# Method in brief: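 Reporter transcript induction, read by capillary electrophoresis of 6-FAM-labelled RT-PCR products, reflects activity of a transfected THRa1-Gal4 fusion in HepG2 liver cells. Cells were dosed for 24 h; activity was fitted in the positive direction against DMSO.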
# [11] = biological target: Cellular tumor antigen p53 (Homo sapiens) (UniProt P04637); assay: TOX21_p53_BLA_p2_ratio: Tox21 HCT-116 p53 Agonism Beta-lactamase Assay, Ratio, Phase 2 (AID 2283592; active means hit-call score of the fitted dose curve at least 0.9, where 1 is the maximum)
# Method in brief: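 Plated HCT116 p53-bla cells (4000/well) received compound after 5 h, then 16 h at 37C/5% CO2. CCF4-AM added, 2 h RT. Ratio of 460 to 530 nm emission taken as the p53 reporter signal.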
# [12] = biological target: Cellular tumor antigen p53 (Homo sapiens) (UniProt P04637); assay: TOX21_p53_BLA_p3_ratio: Tox21 HCT-116 p53 Agonism Beta-lactamase Assay, Ratio, Phase 3 (AID 2283596; active means hit-call score of the fitted dose curve at least 0.9, where 1 is the maximum)
# Method in brief: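 Cells were seeded at 4000/well, rested 5 h at 37C, then dosed with DMSO compound solutions (217-fold dilution) for 16 h. CCF4-AM substrate was loaded for 2 h at room temperature, and the 460/530 nm emission ratio was fitted for gain of signal versus DMSO.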
# [13] = biological target: Cellular tumor antigen p53 (Homo sapiens) (UniProt P04637); assay: TOX21_p53_BLA_p5_ratio: Tox21 HCT-116 p53 Agonism Beta-lactamase Assay, Ratio, Phase 5 (AID 2283599; active means hit-call score of the fitted dose curve at least 0.9, where 1 is the maximum)
# Method in brief: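 HCT-116 cells carrying a p53-inducible beta-lactamase reporter were seeded at 4000 cells/well and dosed after 5 h with compound in DMSO (217-fold dilution). After 16 h at 37C, CCF4-AM substrate was added for 2 h, and the 460/530 nm emission ratio was scored as gain-of-signal versus DMSO.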
# [14] = biological target: Cellular tumor antigen p53 (Homo sapiens) (UniProt P04637); assay: TOX21_p53_BLA_p4_ratio: Tox21 HCT-116 p53 Agonism Beta-lactamase Assay, Ratio, Phase 4 (AID 2283601; active means hit-call score of the fitted dose curve at least 0.9, where 1 is the maximum)
# Method in brief: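 HCT116 cells carrying an inducible beta-lactamase reporter were plated at 4000 cells/well, rested 5 h, then exposed to compounds in DMSO (217-fold dilution) for 16 h at 37C. CCF4-AM substrate was loaded 2 h at room temperature; 460/530 nm emission ratio scored gain-of-signal versus DMSO.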
# [15] = ACEA_ER_AUC_viability: ACEA Biosciences xCELLigence Real-Time Cell Analysis on Estrogen Receptor Agonism for Viability (AID 2283782; active means hit-call score of the fitted dose curve at least 0.9, where 1 is the maximum;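 further: hit means loss of impedance signal meaning reduced cell growth or viability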)
# Method in brief: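 Continuous-exposure impedance cell analysis uses T-47D cells in charcoal-stripped serum, eight 1:4 dilutions topping at 100 uM final, biological duplicate. Area under the growth curve at 80 h is fitted against DMSO baseline.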
# [16] = ATG_AP_2_CIS: Attagene CIS-FACTORIAL HepG2 Assay for human Activator Protein 2 (AP-2) (AID 2282932); conditions: HepG2 AP-2 cis-reporter, Attagene transcription factor profiling; actives raise or lower the signal
# Method in brief: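 Cells (HepG2) transfected with promoter-driven reporter constructs, treated 24 h. Total RNA reverse-transcribed, reporter cDNA PCR-amplified, FAM-labelled by primer extension, digested, resolved by capillary electrophoresis. Activity fitted both directions versus DMSO.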
# [17] = ATG_M_61_CIS: Attagene CIS-FACTORIAL HepG2 Assay for M61 Transcription Factor (Internal Marker) (AID 2282937); conditions: HepG2 Attagene CIS-FACTORIAL M61 internal marker reporter; actives raise or lower the signal
# Method in brief: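 HepG2 cells transiently transfected with cis-element-driven multiple reporter transcription units, dosed for 24 h. Reporter mRNA measured by RT-PCR, 6-FAM primer-extension labelling, HpaI digestion and capillary electrophoresis; bidirectional fit versus DMSO baseline.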
# [18] = ATG_PBREM_CIS: Attagene CIS-FACTORIAL HepG2 Assay for human Phenobarbital-responsive Enhancer Module (PBREM) (AID 2282955); conditions: HepG2 PBREM cis-reporter, Attagene multiplexed transcription; actives raise or lower the signal
# Method in brief: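 HepG2 cells transiently transfected with multiple cis-regulated reporter transcription units; endogenous factor activity at the PBREM element measured as reporter mRNA 24 h after dosing, via RT-PCR and capillary electrophoresis of fluorescent fragments; bidirectional fitting versus DMSO.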
# [19] = TOX21_p53_BLA_p5_viability: Viability Assessment in the Tox21 HCT-116 p53 Agonism Beta-lactamase Assay, Phase 5 (AID 2283600; active means hit-call score of the fitted dose curve at least 0.9, where 1 is the maximum)
# Method in brief: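 Workflow: seed 4000 cells per well, wait 5 h, add compounds (DMSO, 217-fold dilution), incubate 16 h, load CCF4-AM 2 h, add CellTiter-Glo, read luminescence after 30 min.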
# [20] = biological target: human Peroxisome Proliferator-activated Receptor alpha (PPARa), PPARA (gene 5465) (UniProt Q07869); assay: ATG_PPARa_TRANS: Attagene TRANS-FACTORIAL HepG2 Assay for human Peroxisome Proliferator-activated Receptor alpha (PPARa) (AID 2283001; active means hit-call score of the fitted dose curve at least 0.9, where 1 is the maximum)
# Method in brief: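 Cells (HepG2) are transfected with multiple reporter transcription units, exposed to chemical for 24 h, then total RNA is reverse-transcribed and amplified. Labelled products are quantified by capillary electrophoresis; induction is referenced to DMSO.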
# Sequence of Transcription factor E2F1 (Homo sapiens) (Q01094 whole entry, looked up): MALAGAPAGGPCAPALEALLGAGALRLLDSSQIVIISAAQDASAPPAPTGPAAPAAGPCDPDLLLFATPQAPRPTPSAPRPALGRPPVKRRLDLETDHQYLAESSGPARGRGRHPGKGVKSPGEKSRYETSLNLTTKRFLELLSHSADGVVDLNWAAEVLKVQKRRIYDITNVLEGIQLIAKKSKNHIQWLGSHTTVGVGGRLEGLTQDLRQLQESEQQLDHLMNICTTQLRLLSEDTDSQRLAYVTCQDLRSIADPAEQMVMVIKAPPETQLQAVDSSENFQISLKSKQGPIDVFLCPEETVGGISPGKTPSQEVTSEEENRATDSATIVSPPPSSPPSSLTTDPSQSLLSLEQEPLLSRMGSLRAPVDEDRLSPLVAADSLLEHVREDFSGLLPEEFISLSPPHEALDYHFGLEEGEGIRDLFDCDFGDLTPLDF
# Sequence of Peroxisome proliferator-activated receptor gamma (Homo sapiens) (P37231 whole entry, looked up, the tested form may be a part): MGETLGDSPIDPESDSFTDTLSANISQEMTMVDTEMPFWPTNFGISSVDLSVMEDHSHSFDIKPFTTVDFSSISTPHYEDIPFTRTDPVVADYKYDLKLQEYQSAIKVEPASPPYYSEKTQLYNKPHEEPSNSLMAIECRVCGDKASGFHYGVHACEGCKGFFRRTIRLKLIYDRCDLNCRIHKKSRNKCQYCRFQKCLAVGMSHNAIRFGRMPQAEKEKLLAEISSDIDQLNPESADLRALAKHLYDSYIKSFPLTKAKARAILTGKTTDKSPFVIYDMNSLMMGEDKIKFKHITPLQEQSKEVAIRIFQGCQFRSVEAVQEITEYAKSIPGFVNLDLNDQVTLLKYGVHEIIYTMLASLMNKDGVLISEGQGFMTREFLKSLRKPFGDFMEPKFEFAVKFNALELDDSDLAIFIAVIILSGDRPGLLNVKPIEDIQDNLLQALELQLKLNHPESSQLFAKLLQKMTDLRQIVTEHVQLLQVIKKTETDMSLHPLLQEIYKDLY
# Sequence of Cellular tumor antigen p53 (Homo sapiens) (P04637 whole entry, looked up): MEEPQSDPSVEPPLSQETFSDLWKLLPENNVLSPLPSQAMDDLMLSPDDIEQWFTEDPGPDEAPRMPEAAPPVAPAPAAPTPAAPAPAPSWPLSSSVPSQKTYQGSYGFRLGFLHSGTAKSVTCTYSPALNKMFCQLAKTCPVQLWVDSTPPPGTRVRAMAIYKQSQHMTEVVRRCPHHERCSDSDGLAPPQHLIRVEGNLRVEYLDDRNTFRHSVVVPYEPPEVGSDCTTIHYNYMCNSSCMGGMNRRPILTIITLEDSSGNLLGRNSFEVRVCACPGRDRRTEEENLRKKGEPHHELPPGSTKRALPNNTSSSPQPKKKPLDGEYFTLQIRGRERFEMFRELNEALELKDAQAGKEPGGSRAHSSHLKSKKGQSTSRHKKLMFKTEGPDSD
# Sequence of Retinoic acid receptor RXR-alpha (Homo sapiens) (P19793 whole entry, looked up, the tested form may be a part): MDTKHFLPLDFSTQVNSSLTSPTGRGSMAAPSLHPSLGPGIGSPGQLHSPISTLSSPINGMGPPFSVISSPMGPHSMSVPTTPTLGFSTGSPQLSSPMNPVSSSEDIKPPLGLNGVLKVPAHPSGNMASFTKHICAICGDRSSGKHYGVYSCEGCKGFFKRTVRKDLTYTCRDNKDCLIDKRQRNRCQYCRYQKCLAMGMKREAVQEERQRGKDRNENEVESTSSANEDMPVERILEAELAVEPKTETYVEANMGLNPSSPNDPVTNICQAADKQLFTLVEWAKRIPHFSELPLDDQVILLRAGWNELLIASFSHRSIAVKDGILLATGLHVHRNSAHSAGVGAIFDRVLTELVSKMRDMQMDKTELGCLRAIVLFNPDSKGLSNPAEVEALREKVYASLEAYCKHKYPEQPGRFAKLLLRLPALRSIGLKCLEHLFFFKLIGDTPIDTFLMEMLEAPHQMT
# Sequence of human Thyroid Receptor alpha (THRa1), THRA (gene 7067) (P10827 whole entry, looked up, the tested form may be a part): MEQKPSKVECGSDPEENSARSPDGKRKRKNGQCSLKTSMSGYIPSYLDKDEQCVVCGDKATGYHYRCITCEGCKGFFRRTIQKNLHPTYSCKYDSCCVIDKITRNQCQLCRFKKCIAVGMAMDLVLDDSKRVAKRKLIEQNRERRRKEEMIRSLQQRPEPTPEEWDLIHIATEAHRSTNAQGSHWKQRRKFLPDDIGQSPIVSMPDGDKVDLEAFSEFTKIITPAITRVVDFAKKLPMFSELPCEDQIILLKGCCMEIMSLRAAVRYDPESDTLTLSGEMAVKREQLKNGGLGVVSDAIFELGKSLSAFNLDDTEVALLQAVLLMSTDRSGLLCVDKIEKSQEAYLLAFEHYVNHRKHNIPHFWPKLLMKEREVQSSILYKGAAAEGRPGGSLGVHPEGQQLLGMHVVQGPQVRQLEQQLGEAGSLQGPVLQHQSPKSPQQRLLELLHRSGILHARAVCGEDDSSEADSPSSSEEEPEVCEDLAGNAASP
# Sequence of Aryl hydrocarbon receptor (Homo sapiens) (P35869 whole entry, looked up): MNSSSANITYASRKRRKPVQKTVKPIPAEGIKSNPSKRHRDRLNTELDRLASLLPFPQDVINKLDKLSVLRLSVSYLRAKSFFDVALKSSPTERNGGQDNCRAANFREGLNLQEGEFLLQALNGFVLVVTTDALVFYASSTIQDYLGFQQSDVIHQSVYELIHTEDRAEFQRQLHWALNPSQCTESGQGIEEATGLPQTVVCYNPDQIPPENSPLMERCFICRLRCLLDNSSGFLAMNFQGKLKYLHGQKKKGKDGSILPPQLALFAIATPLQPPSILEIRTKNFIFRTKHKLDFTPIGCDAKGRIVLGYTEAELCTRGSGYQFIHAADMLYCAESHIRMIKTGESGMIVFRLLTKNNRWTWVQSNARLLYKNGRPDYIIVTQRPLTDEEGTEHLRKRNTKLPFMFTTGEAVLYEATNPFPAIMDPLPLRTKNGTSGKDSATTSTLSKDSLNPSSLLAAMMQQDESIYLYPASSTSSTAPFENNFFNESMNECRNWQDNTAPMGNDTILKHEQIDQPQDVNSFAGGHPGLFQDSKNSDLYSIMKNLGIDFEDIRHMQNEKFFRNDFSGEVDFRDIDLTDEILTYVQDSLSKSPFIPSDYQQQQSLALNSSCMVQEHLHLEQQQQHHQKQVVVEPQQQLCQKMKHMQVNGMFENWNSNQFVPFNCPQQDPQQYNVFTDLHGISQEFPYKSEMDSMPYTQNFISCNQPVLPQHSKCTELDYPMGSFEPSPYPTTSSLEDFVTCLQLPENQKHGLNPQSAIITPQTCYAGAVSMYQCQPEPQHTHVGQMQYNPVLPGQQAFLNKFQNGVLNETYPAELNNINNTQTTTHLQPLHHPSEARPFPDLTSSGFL
# Sequence of human Peroxisome Proliferator-activated Receptor alpha (PPARa), PPARA (gene 5465) (Q07869 whole entry, looked up): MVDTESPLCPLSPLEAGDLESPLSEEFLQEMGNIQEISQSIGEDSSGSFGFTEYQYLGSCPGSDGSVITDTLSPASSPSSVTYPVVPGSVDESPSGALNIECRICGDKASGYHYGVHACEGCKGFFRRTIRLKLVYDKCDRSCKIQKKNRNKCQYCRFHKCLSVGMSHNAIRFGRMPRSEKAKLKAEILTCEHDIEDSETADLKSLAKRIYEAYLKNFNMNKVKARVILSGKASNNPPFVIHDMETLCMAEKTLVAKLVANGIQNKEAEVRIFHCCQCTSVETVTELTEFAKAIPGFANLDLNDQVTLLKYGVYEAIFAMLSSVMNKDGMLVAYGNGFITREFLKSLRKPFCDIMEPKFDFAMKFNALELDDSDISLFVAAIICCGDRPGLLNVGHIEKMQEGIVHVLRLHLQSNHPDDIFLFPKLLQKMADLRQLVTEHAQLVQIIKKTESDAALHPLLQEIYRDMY
smiles,measurement,setting,value
O=C(NCNC(=O)NC1C(=O)NC(=O)N1CO)NC1C(=O)NC(=O)N1CO (configuration not stated),outcome,[1],inactive
same,outcome,[2],inactive
same,outcome,[3],inactive
same,outcome,[4],inactive
same,outcome,[5],inactive
same,outcome,[6],inactive
same,AC50,[7],157 µM (active)
same,outcome,[8],inactive
same,outcome,[9],inactive
same,outcome,[10],inactive
same,outcome,[11],inactive
same,outcome,[12],inactive
same,outcome,[13],inactive
same,outcome,[14],inactive
same,AC50,[15],9.92 µM (active)
CC1(C)C(=O)NC(=O)NC1=O,outcome,[1],inactive
same,outcome,[16],inactive
same,outcome,[2],inactive
same,outcome,[17],inactive
same,outcome,[18],inactive
same,outcome,[4],inactive
same,outcome,[6],inactive
same,outcome,[7],inactive
same,outcome,[8],inactive
same,outcome,[9],inactive
same,outcome,[10],inactive
same,outcome,[11],inactive
same,outcome,[12],inactive
same,outcome,[13],inactive
same,outcome,[19],inactive
CCOP(=O)(OCC)Oc1ccc([N+](=O)[O-])cc1,outcome,[1],inactive
same,outcome,[18],inactive
same,AC50,[4],26.8 µM (active)
same,outcome,[5],inactive
same,outcome,[6],inactive
same,outcome,[7],inactive
same,outcome,[8],inactive
same,outcome,[9],inactive
same,outcome,[10],inactive
same,outcome,[12],inactive
same,outcome,[13],inactive
same,outcome,[14],inactive
O=S(=O)(O)OOS(=O)(=O)O,outcome,[1],inactive
same,outcome,[16],inactive
same,outcome,[2],inactive
same,outcome,[17],inactive
same,outcome,[3],inactive
same,AC50,[4],56.7 µM (active)
same,outcome,[5],inactive
same,outcome,[6],inactive
same,outcome,[7],inactive
same,outcome,[8],inactive
same,outcome,[10],inactive
same,outcome,[15],inactive
CN1C(=O)CCS(=O)(=O)C1c1ccc(Cl)cc1 (configuration not stated),outcome,[1],inactive
same,outcome,[16],inactive
same,outcome,[2],inactive
same,outcome,[17],inactive
same,outcome,[3],inactive
same,outcome,[4],inactive
same,outcome,[6],inactive
same,outcome,[20],inactive
same,outcome,[10],inactive
c1ccc(P(c2ccccc2)c2ccccc2)cc1,outcome,[1],inactive
same,outcome,[16],inactive
same,outcome,[2],inactive
same,outcome,[3],inactive
same,outcome,[18],inactive
same,AC50,[4],4.59 µM (active)
same,outcome,[5],inactive
same,outcome,[6],inactive
same,outcome,[7],inactive
same,outcome,[8],inactive
same,outcome,[13],inactive
same,outcome,[19],inactive
same,AC50,[15],82.9 µM (active)
CC(C)(Cl)Cl,outcome,[1],inactive
same,outcome,[16],inactive
same,outcome,[2],inactive
same,outcome,[17],inactive
same,outcome,[3],inactive
same,outcome,[18],inactive
same,outcome,[5],inactive
same,outcome,[6],inactive
same,outcome,[7],inactive
same,outcome,[20],inactive
same,outcome,[8],inactive
same,outcome,[11],inactive
same,outcome,[12],inactive
same,outcome,[13],inactive
same,outcome,[19],inactive
same,outcome,[14],inactive
same,outcome,[15],inactive
CC(C)CCCCCCCOP(=O)(Oc1ccccc1)Oc1ccccc1,outcome,[1],inactive
same,outcome,[16],inactive
same,outcome,[3],inactive
same,outcome,[18],inactive
same,AC50,[4],0.408 µM (active)
same,outcome,[5],inactive
same,AC50,[6],27.2 µM (active)
same,AC50,[8],7.95 µM (active)
same,outcome,[11],inactive
same,outcome,[12],inactive
same,outcome,[13],inactive
same,outcome,[19],inactive
same,outcome,[14],inactive
same,outcome,[15],inactive
